In the library only some 3.5% were active in any assay of this set; here they are far more common.
FBW7 activator = human FBW7 E3 ligase activation, primary screen; AlphaScreen FBW7–phospho-cyclin E peptide binding, activator screen; Q969H0; normalized activity (activation), % at 26.1 µM; hit rate 0.13% among 650,000; in the data active means normalized activity above about 1.9%;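 further: purified mutant Fbw7 with reduced substrate affinity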
MITF primary = blocks human microphthalmia-associated transcription factor. inhibition, % at 2.6 µM. hit rate 0.91% among 650,000. AlphaScreen MITF homodimerization, bead proximity signal. AID 1259374; in the data active means inhibition above about 50%;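 further: 0% = vehicle wells with protein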
GPR151 ag = human GPR151 activation. Q8TDV0. PathHunter beta-arrestin GPR151 cells, luminescence. activation, % at 11.2 µM. hit rate 1% among 650,000. AID 1508602; in the data active means activation above about 4.9%;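 further: 0% = median of compound wells and 100% = cells with positive control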
Target sequence (Q8TDV0 whole entry, looked up): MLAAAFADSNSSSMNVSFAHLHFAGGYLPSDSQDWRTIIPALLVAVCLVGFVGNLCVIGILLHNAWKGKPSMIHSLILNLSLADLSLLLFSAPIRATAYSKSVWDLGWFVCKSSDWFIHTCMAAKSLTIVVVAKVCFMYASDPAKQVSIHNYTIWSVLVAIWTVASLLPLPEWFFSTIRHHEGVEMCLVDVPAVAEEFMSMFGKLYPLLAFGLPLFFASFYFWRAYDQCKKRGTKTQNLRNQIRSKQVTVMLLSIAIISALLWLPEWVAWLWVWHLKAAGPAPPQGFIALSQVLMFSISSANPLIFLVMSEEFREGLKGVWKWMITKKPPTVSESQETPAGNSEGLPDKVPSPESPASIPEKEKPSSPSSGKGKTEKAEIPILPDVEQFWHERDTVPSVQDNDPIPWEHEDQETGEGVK
TEAD-YAP block = TEAD-YAP interaction inhibition. hit rate 1.4% among 640,000. HEK-TIYL cells, TEAD-Gal4/YAP UAS-luciferase luminescence. inhibition, % at 9.12 µM; in the data active means inhibition above about 32%;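 further: 0% = median of test compound wells and 100% = reference inhibitor wells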
An asterisk follows results filed as active.

SMILES | FBW7 activator | MITF primary | GPR151 ag | TEAD-YAP block
CN(C)/N=C/c1ccc(OC(=O)c2ccccn2)cc1 | -0.3 | 43.4 | -1.6 | -4.9
O=C1COc2cc(S(=O)(=O)NC3CCN(Cc4ccccc4)CC3)c(Cl)cc2N1 | -0.2 | 4.4 | -0.1 | -5.7
CC1CCC(C(C)C)C(OC(=O)COC(=O)c2cc(=O)[nH]c(=O)[nH]2)C1 (stereo not drawn) | 0.3 | 10.7 | 0.9 | 16.9
Cc1ccccc1OCc1nc2ccc(-c3ccnc(N)n3)cc2[nH]1 | 0.3 | 5.6 | 0.5 | 51.5*
O=C(NCc1ccccc1)c1ccnc(-c2cccs2)c1 | 0.3 | 31.1 | -1.4 | -5.4
Cc1ccc(C(=O)Nc2cc3ccccc3oc2=O)cc1C | -0.2 | -3.3 | -2.1 | 61.7*
Cc1ccsc1C(=O)OCC(=O)c1cc(C)n(C)c1C | -0.2 | 3.3 | -5.9 | 66.1*
O=C(Nc1ccc(F)cc1F)c1ccc(Cl)c([N+](=O)[O-])c1 | 0.0 | 11.5 | -2.0 | 56.0*
CCCCCCOc1ccc(C(=O)O)cc1 | -0.1 | -27.4 | -4.5 | -0.1
N#CC1=C(N)Oc2c([nH]c(=O)[nH]c2=O)C1c1cccc([N+](=O)[O-])c1 (stereo not drawn) | -0.9 | 10.3 | -0.3 | 4.2
CCCCNCCOc1cc(C)ccc1C | 0.0 | 14.0 | -0.7 | 4.8
COc1ccc(-n2c(C)nc3cc(C(=O)NCCc4ccc(OC)c(OC)c4)ccc32)cc1 | 0.1 | -26.2 | -0.5 | -19.6
Cc1cc(-c2cccc3[nH]c(C(F)(F)F)nc23)nn1C(=O)c1ccncc1 | -0.2 | 1.5 | -0.9 | 34.2*
COCCCNC(=O)/C(C#N)=C/c1cn(Cc2cccc(F)c2)c2ccccc12 | -0.3 | 13.2 | 0.0 | 34.6*
O=C(OCC(=O)N1CCCCCC1)c1cc(O)c(O)c(O)c1 | -0.2 | 90.7* | 0.9 | -1.9
C(=N\Nc1nn[nH]n1)/c1ccc(N2CCOCC2)cc1 | 0.0 | 57.9* | 0.1 | -5.4
Cc1cc(NCc2cccc(C(F)(F)F)c2)nc(Nc2ccc(-n3ccnc3)cc2)n1 | -0.1 | 0.1 | 1.3 | 50.2*
O=C(O)c1ccc2c(c1)C1C=CCC1C(c1ccc([N+](=O)[O-])cc1)N2 (stereo not drawn) | -0.3 | 84.0* | -2.2 | 15.1
COc1cccc(NC(=O)CN(Cc2ccccc2)S(=O)(=O)c2ccc(Cl)cc2)c1 | 0.2 | 4.5 | 1.4 | 5.1
COc1cc(NC(=O)c2ccccc2)c(OC)cc1NC(=O)/C=C/c1cccc([N+](=O)[O-])c1 | -0.1 | 0.9 | 1.9 | -4.9
c1ccc(CSc2nc3ccncc3[nH]2)cc1 | 0.2 | -11.4 | -2.0 | 56.7*
CCc1[nH]nc2c1C(c1c(F)cccc1Cl)C(C#N)=C(N)O2 (stereo not drawn) | 0.1 | 6.5 | -0.4 | 3.5
COc1ccc(S(=O)(=O)Nc2cc(C)ccc2OC)cc1 | -0.1 | 1.1 | -0.4 | 58.0*
CCOc1ccc(/C=C2/C(=O)NC(=O)N(Cc3ccc(F)cc3)C2=O)cc1 | -0.6 | -16.8 | -1.5 | -3.8
O=C(Nc1ccccc1C(=O)NCc1ccccc1)c1ccc(CN2CCOCC2)cc1 | 0.0 | -6.7 | -0.6 | 51.6*
SMILES | FBW7 activator | MITF primary | GPR151 ag | TEAD-YAP block
O=c1[nH]c(=O)n(-c2ccccc2F)c(O)c1/C=C1\C=CC=N1 | 0.0 | 12.7 | -0.1 | 57.2*
COc1cc(C)c(S(=O)(=O)Nc2ccccn2)cc1C(C)C | 0.1 | 11.1 | -0.5 | -7.9
CC(C)NS(=O)(=O)c1ccc(Cc2ccc(S(=O)(=O)NC(C)C)cc2)cc1 | 0.1 | 5.2 | 0.7 | 34.6*
COc1ccccc1C(=O)NNC(=O)c1cnccn1 | -1.3 | 6.5 | 1.4 | 11.3
Cc1ccc2c(c1)C(=Nc1ccc(I)cc1)C(=O)N2 | 2.1* | 20.9 | -0.8 | -8.5
C=C1C2(C(=O)N3CCN(c4ccccc4F)CC3)CCC(C2)C1(C)C (stereo not drawn) | -0.1 | 9.3 | -1.0 | -2.7
Nc1nnc(SCC(=O)Nc2cc(Cl)ccc2O)s1 | -0.1 | -2.1 | 1.7 | -4.1
O=C(CCCC(=O)N(CC(=O)NC1CCCCC1)Cc1ccccc1)Nc1ccccn1 | -0.1 | 12.7 | -0.5 | 6.4
CCOCCCNC(=O)C1CCN(Cc2nc(-c3ccc(CC)cc3)oc2C)CC1 | 0.0 | 5.0 | 0.0 | -7.7
CN=C1Sc2nc3cc(OC)ccc3cc2CN1CC1CCCO1 (stereo not drawn) | 0.3 | 18.2 | -1.3 | -11.0
O=C(Nc1nc2c(s1)CN(Cc1ccccc1)CC2)c1ccc2ccccc2c1 | 0.2 | 4.7 | 4.3 | 32.9*
CC(Cc1ccco1)NC(=O)c1cc2ccccc2oc1=O (stereo not drawn) | 3.0* | -6.4 | 0.2 | -21.2
COc1cc(OC)c(C2SCCN2S(=O)(=O)c2ccc(C)cc2)cc1OC (stereo not drawn) | -0.1 | 6.7 | -0.6 | -2.3
COCCNC(=O)c1ccc2c(c1)N=C(C)c1c(C)ccc(C)c1S2 | 0.4 | 5.6 | 0.2 | 73.8*

High-throughput results deposited in PubChem BioAssay by The Scripps Research Institute Molecular Screening Center.
